The values below come from PubChem BioAssay (NCATS).

The structures appear in SMILES notation. Inconclusive results are not listed. Active and inactive are the calls of the source. Calls follow the shape of the dose curve; as a rule, active = well fitted inhibition curve with a large enough effect; inconclusive = small, poorly fitted or top-dose-only effect; inactive = flat fitted curve, though single readings scatter.
% is scaled to controls: 0 for no effect and ±100 for the full control effect.

Calcium and integrin-binding protein 1 (Homo sapiens), sequence (Q99828 whole entry, looked up): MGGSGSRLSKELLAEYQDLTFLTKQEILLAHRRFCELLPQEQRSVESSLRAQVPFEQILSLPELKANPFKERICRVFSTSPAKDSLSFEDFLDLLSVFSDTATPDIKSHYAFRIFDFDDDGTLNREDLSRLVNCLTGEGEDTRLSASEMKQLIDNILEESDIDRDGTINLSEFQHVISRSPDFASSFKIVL

For this assay, the target named is Calcium and integrin-binding protein 1 (Homo sapiens) (UniProt Q99828). The assay is described as follows: Primary qHTS for Identification of Calcium Integrin Binding Protein 1 (CIB1) Competitor (AID 1508620). Also: top concentration of the series differs between compounds. The conditions noted are these: CIB1-GST / FITC-alphaIIb peptide fluorescence polarization; series mostly up to 114 µM; activity change, negative = inhibition: at the top concentration. The procedure, abridged:
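Fluorescence polarization competition: GST-tagged CIB1 (1 uM final) preincubated with compound 15 min at room temperature, then FITC-labelled alphaIIb peptide (100 nM final) added. After 15 min at room temperature, polarization read at Ex 480/Em 540.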
On to `Cc1noc(C)c1-c1ccc(Nc2nc(-c3ccncc3)nc3ccccc23)cc1F`, for which the “activity change, negative = inhibition” value is 14.7% (inactive).

On to `Cc1ccc(C)c(SC2CS(=O)(=O)c3ccccc32)c1` (stereo not given), for which the “activity change, negative = inhibition” value was 1.28% (inactive).

Regarding `N#Cc1nc(Nc2ccc(-c3ccccc3)cc2)nc(NC2CCCC2)n1`, the “activity change, negative = inhibition” value is 6.24% (inactive). Still for that read-out and setting: to `O=C(O)C1C2C(=O)N(c3ccccc3)C[C@@]23C=C[C@@H]1O3` (stereo not given in full) belongs 5.6% (inactive); to `Cc1ccc(NS(=O)(=O)c2cc3c(cc2C)NC(=O)CO3)cc1C`, 0.574% (inactive). On to `Nc1cccc([S+](=O)([O-])N2CCCN([S+](=O)([O-])c3cccc(N)c3)CC2)c1`, for which the “activity change, negative = inhibition” value was -17.1% (inactive).

As to `COc1ccc(C(=O)Nc2ccc(-c3nc4ccccc4[nH]3)cc2)cc1F`, the “activity change, negative = inhibition” value was 6.11% (inactive). With `O=C1CN(S(=O)(=O)c2ccc3c(c2)OCCO3)CCN1S(=O)(=O)c1c(F)cccc1F`, the “activity change, negative = inhibition” value is -0.843% (inactive). For the compound `Cc1ccc(OCCn2c(CCNC(=O)c3cc(F)cc(F)c3)nc3ccccc32)cc1`, the “activity change, negative = inhibition” value is -7.19% (inactive).

Regarding `COc1ccc(C2Cc3ccccc3C(=O)N2Cc2ccccc2)cc1COc1ccc(NC(C)=O)cc1` (stereo not given), the “activity change, negative = inhibition” value was 5.01% (inactive). Same read-out and setting: with `Cc1ccc(NS(=O)(=O)c2ccc3c(c2)CC(=O)N3C)cc1C` the figure was 3.74% (inactive). With `c1ccc(CNc2ccc(N3CCOCC3)cc2)cc1`, the “activity change, negative = inhibition” value was -7.36% (inactive). The same measure, in the same setting: with `Cc1cc(NS(=O)(=O)CCNC(=O)Cc2ccc(Cl)c(Cl)c2)no1` the figure was -3.59% (inactive); with `Cc1cc(C)cc(Cn2ncc3c4sc(C)cc4n(C)c3c2=O)c1`, 11.8% (inactive); with `O=S(=O)(NCCNS(=O)(=O)c1c(F)cccc1F)c1ccc2c(c1)OCCO2`, -2.51% (inactive). Same read-out and setting: to `COc1cccc(-c2ccc3ncnc(NCc4ccc5c(c4)OCO5)c3c2)c1` belongs 3.55% (inactive); to `CC(=O)NC(c1cccs1)c1cc(F)c2cccnc2c1O` (stereo not given), -16.3% (inactive); to `O=C(O)c1ccc(O)c2ncc(N3CCCN(CCCc4ccncc4)CC3)cc12`, -7.37% (inactive). On the same count and under the same terms, with `CC(=O)c1ccc(N2CCN(S(=O)(=O)c3cc4c(cc3Cl)NC(=O)C4)CC2)cc1` the figure was -22% (inactive); with `Cc1ccnc(NC(=S)N2CCN(c3cccc(N(C)C)c3)CC2)c1`, -17% (inactive); with `Cc1cc(-c2nnc3n2CCCCC3)c(C)n1-c1ccc(C(F)(F)F)cc1`, 2.74% (inactive). As to `N#Cc1ccc(OC2=NS(=O)(=O)c3ccccc32)cc1`, the “activity change, negative = inhibition” value was 0.726% (inactive).

Turning to `CCCCNC(=S)NCCCN(Cc1ccc(Cl)c(Cl)c1)c1ccc(Br)cn1`, the “activity change, negative = inhibition” value is -4.36% (inactive). On the same count and under the same terms, to `Fc1cc(Nc2nc(-c3ccncc3)nc3ccccc23)ccc1-c1ccc(F)c(F)c1F` belongs 3.83% (inactive). Consider `CCCN1CCN(c2cccc(Nc3nn4c(=O)c5ccccc5nc4s3)c2)CC1`, for which the Potency result was “inactive”. Consider `C=CCNc1oc(-c2cccc(F)c2)nc1C#N`, for which the “activity change, negative = inhibition” value is -12.7% (inactive).

With `Cc1sc(NC(=O)Cc2ccc3c(c2)OCO3)nc1-c1ccc2c(c1)CCN2C(=O)C1CCCCC1`, the “activity change, negative = inhibition” value was 3.84% (inactive). On to `O=C(Nc1ccc(Cl)c([N+](=O)[O-])c1)Nc1nnc(C2CCCCC2)s1`, for which the “activity change, negative = inhibition” value was -0.73% (inactive). Still for that read-out and setting: with `COc1cccc(-c2ccc3ncnc(NCc4cccc(C)c4)c3c2)c1` the figure was 4.84% (inactive); with `C[C@@](Cc1ccccc1)(C(=O)O)N1C(=O)c2ccc(C(=O)O)cc2C1=O`, 12.3% (inactive). For the compound `COc1cc(Nc2nc(-c3ccncc3)nc3ccccc23)ccc1F`, the Potency result is “inactive”. On to `Cc1noc(C)c1-c1ccc2ncnc(NCc3ccc(-c4ccccc4)cc3)c2c1`, for which the “activity change, negative = inhibition” value was 4.23% (inactive). Still for that read-out and setting: to `CC(C)(C)OC(=O)NCc1nnc(-c2cc3ccccc3[nH]2)s1` belongs -2.55% (inactive); to `O=S(=O)(Nc1ccc(C2CCNCC2)cc1)c1ccc(NCc2cccc(Cl)c2O)cc1`, -24.7% (inactive). On the same count and under the same terms, with `O=C(Cn1ncccc1=O)NCCc1ccccc1` the figure was 3.14% (inactive); with `COc1ccc(C2Nc3ccccc3C(=O)N2Cc2ccccc2)cc1COc1cccc(Cl)c1` (stereo not given), -1% (inactive); with `c1csc(CNc2ncnc3ccc(-c4ccc5c(c4)OCCO5)cc23)c1`, -1.59% (inactive). Same read-out and setting: to `Cc1cccc(CNc2ccnc(-c3ccc(F)cc3F)n2)c1` belongs -1.52% (inactive). As for `Fc1cccc(CNc2ncnc3ccc(-c4cccnc4)cc23)c1`, the “activity change, negative = inhibition” value is 0.499% (inactive). Take `O=C(O)c1ccc2c(c1)C(=O)N([C@H](Cc1c[nH]c3ccccc13)C(=O)O)C2=O`: the “activity change, negative = inhibition” value is -0.105% (inactive).
